# The sample as a whole holds a higher share of the strongest signals than the screen did.
# Legend:
# Test in all cases: glycan array binding signal (z-score within array); higher = stronger binding
# Settings in all cases: glycan notation: IUPAC condensed, linker removed
# [1] = molecular target: Fuc(a1-2)Gal(b1-3)GalNAc(b1-3)Gal
# Procedure, shortened: (§1)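 Columns mapping to the same glycan were averaged after glycan names were converted to IUPAC-condensed notation. The data come from 3228 arrays in the Consortium for Functional Glycomics database, limited to those with an available protein sequence. Binding is reported as a within-array Z-score averaged across arrays of one protein sequence and across linkers.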
# [2] = molecular target: Fuc(a1-2)Gal(b1-3)GlcNAc
# Procedure, shortened: as §1
# [3] = molecular target: Fuc(a1-2)Gal(b1-3)GlcNAc(b1-3)Gal(b1-4)Glc
# Procedure, shortened: as §1
# [4] = molecular target: Fuc(a1-2)Gal(b1-3)GlcNAc6S
# Procedure, shortened: as §1
# [5] = molecular target: Fuc(a1-2)Gal(b1-4)Glc6S
# Procedure, shortened: as §1
# [6] = molecular target: Fuc(a1-2)[Gal(a1-3)]Gal(b1-3)GalNAc
# Procedure, shortened: as §1
# [7] = molecular target: Fuc(a1-2)[GalNAc(a1-3)]Gal(b1-3)GlcNAc(b1-6)GalNAc
# Procedure, shortened: as §1
# [8] = molecular target: Fuc(a1-3)GlcNAc
# Procedure, shortened: as §1
# [9] = molecular target: Gal(a1-3)Gal(b1-3)GlcNAc
# Procedure, shortened: as §1
# [10] = molecular target: Gal(a1-3)Gal(b1-3)GlcNAc(b1-6)GalNAc
# Procedure, shortened: as §1
# [11] = molecular target: Gal(a1-4)Gal(b1-3)GlcNAc(b1-2)Man(a1-3)[Gal(a1-4)Gal(b1-3)GlcNAc(b1-2)Man(a1-6)]Man(b1-4)GlcNAc(b1-4)GlcNAc
# Procedure, shortened: as §1
# [12] = molecular target: Gal(a1-6)Glc
# Procedure, shortened: as §1
# [13] = molecular target: Gal(b1-3)Gal(b1-4)GlcNAc
# Procedure, shortened: as §1
# [14] = molecular target: Gal(b1-3)GlcNAc(b1-2)Man(a1-3)[Gal(b1-3)GlcNAc(b1-2)Man(a1-6)]Man(b1-4)GlcNAc(b1-4)GlcNAc
# Procedure, shortened: as §1
# [15] = molecular target: Gal(b1-3)GlcNAc(b1-2)Man(a1-3)[GlcNAc(b1-4)][Gal(b1-3)GlcNAc(b1-2)Man(a1-6)]Man(b1-4)GlcNAc(b1-4)GlcNAc
# Procedure, shortened: as §1
# [16] = molecular target: Gal(b1-3)GlcNAc(b1-3)Gal(b1-3)GlcNAc
# Procedure, shortened: as §1
# [17] = molecular target: Gal(b1-3)[Neu5Ac(a2-6)]GlcNAc(b1-6)Gal(b1-4)Glc
# Procedure, shortened: as §1
# [18] = molecular target: Gal(b1-4)GlcNAc(a1-6)Gal(b1-4)GlcNAc
# Procedure, shortened: as §1
# [19] = molecular target: Gal(b1-4)GlcNAc(b1-2)Man(a1-3)Man(b1-4)GlcNAc(b1-4)GlcNAc
# Procedure, shortened: as §1
# [20] = molecular target: Gal(b1-4)GlcNAc(b1-2)Man(a1-3)[Gal(b1-4)GlcNAc(b1-2)Man(a1-6)]Man(b1-4)GlcNAc(b1-4)GlcNAc
# Procedure, shortened: as §1
# [21] = molecular target: Gal(b1-4)GlcNAc(b1-2)Man(a1-3)[Man(a1-6)]Man(b1-4)GlcNAc(b1-4)GlcNAc
# Procedure, shortened: as §1
# [22] = molecular target: Gal(b1-4)GlcNAc(b1-3)Gal(b1-3)GalNAc
# Procedure, shortened: as §1
# [23] = molecular target: Gal(b1-4)GlcNAc(b1-3)Gal(b1-4)GlcNAc(b1-3)GalNAc
# Procedure, shortened: as §1
# [24] = molecular target: Gal(b1-4)GlcNAc(b1-3)Gal(b1-4)[Fuc(a1-3)]GlcNAc(b1-3)Gal(b1-4)[Fuc(a1-3)]GlcNAc
# Procedure, shortened: as §1
# [25] = molecular target: Gal(b1-4)GlcNAc(b1-3)[Gal(b1-4)GlcNAc(b1-6)]Gal(b1-4)GlcNAc
# Procedure, shortened: as §1
# [26] = molecular target: Gal(b1-4)GlcNAc(b1-3)[GlcNAc(b1-6)]Gal(b1-4)GlcNAc
# Procedure, shortened: as §1
# [27] = molecular target: Gal(b1-4)GlcNAc(b1-6)[Gal(b1-3)]GalNAc
# Procedure, shortened: as §1
# [28] = molecular target: Gal(b1-6)Gal
# Procedure, shortened: as §1
# [29] = molecular target: Gal3S(b1-3)GlcNAc
# Procedure, shortened: as §1
# [30] = molecular target: Gal3S(b1-4)Glc
# Procedure, shortened: as §1
# [31] = molecular target: Gal3S6S(b1-4)GlcNAc
# Procedure, shortened: as §1
# [32] = molecular target: GalNAc(a1-3)GalNAc
# Procedure, shortened: as §1
# [33] = molecular target: GalNAc(b1-4)Gal(b1-4)Glc
# Procedure, shortened: as §1
# [34] = molecular target: GalNAc3S(b1-4)GlcNAc
# Procedure, shortened: as §1
# [35] = molecular target: GalNAc3S(b1-4)GlcNAc3S
# Procedure, shortened: as §1
# [36] = molecular target: GalNAc3S(b1-4)[Fuc(a1-3)]GlcNAc
# Procedure, shortened: as §1
# [37] = molecular target: GlcNAc(a1-4)Gal(b1-4)GlcNAc(b1-3)Gal(b1-4)GlcNAc
# Procedure, shortened: as §1
# [38] = molecular target: GlcNAc(a1-4)Gal(b1-4)GlcNAc(b1-3)Gal(b1-4)[Fuc(a1-3)]GlcNAc(b1-3)Gal(b1-4)[Fuc(a1-3)]GlcNAc
# Procedure, shortened: as §1
# [39] = molecular target: GlcNAc(b1-2)Man(a1-3)[GlcNAc(b1-2)Man(a1-6)]Man(b1-4)GlcNAc(b1-4)GlcNAc
# Procedure, shortened: as §1
# [40] = molecular target: GlcNAc(b1-2)[GlcNAc(b1-4)]Man(a1-3)[GlcNAc(b1-2)Man(a1-6)]Man(b1-4)GlcNAc(b1-4)GlcNAc
# Procedure, shortened: as §1
# [41] = molecular target: GlcNAc(b1-3)Gal
# Procedure, shortened: as §1
# [42] = molecular target: GlcNAc(b1-3)Gal(b1-4)GlcNAc(b1-2)Man(a1-3)[GlcNAc(b1-3)Gal(b1-4)GlcNAc(b1-2)Man(a1-6)]Man(b1-4)GlcNAc(b1-4)[Fuc(a1-6)]GlcNAc
# Procedure, shortened: as §1
# [43] = molecular target: GlcNAc6S(b1-3)Gal(b1-4)GlcNAc
# Procedure, shortened: as §1
# [44] = molecular target: Kdn(a2-3)Gal(b1-3)GalNAc
# Procedure, shortened: as §1
# [45] = molecular target: Man(a1-2)Man(a1-3)[Man(a1-2)Man(a1-6)]Man(a1-6)[Man(a1-3)[Man(a1-6)]Man(a1-6)]Man(b1-4)GlcNAc(b1-4)GlcNAc
# Procedure, shortened: as §1
# [46] = molecular target: Man(a1-2)Man(a1-3)[Man(a1-6)]Man(a1-6)[Man(a1-2)Man(a1-3)]Man(b1-4)GlcNAc(b1-4)GlcNAc
# Procedure, shortened: as §1
# [47] = molecular target: Man(a1-2)Man(a1-6)[Man(a1-3)]Man(a1-6)[Man(a1-2)Man(a1-2)Man(a1-3)]Man
# Procedure, shortened: as §1
# [48] = molecular target: Man(a1-2)Man(a1-6)[Man(a1-3)]Man(a1-6)[Man(a1-2)Man(a1-2)Man(a1-3)]Man(b1-4)GlcNAc(b1-4)GlcNAc
# Procedure, shortened: as §1
# [49] = molecular target: Man(a1-3)[Man(a1-6)]Man(a1-6)[Man(a1-2)Man(a1-3)]Man(b1-4)GlcNAc(b1-4)GlcNAc
# Procedure, shortened: as §1
# [50] = molecular target: Man(a1-3)[Man(a1-6)]Man(a1-6)[Man(a1-3)]Man(b1-4)GlcNAc(b1-4)GlcNAc
# Procedure, shortened: as §1
# [51] = molecular target: Man(a1-3)[Man(a1-6)]Man(b1-4)GlcNAc(b1-4)GlcNAc
# Procedure, shortened: as §1
# [52] = molecular target: Neu5Ac(a2-3)Gal(b1-3)GlcNAc(b1-3)Gal(b1-3)GlcNAc
# Procedure, shortened: as §1
# [53] = molecular target: Neu5Ac(a2-3)Gal(b1-3)[Fuc(a1-4)]GlcNAc
# Procedure, shortened: as §1
# [54] = molecular target: Neu5Ac(a2-3)Gal(b1-3)[Fuc(a1-4)]GlcNAc(b1-3)Gal(b1-4)[Fuc(a1-3)]GlcNAc
# Procedure, shortened: as §1
# [55] = molecular target: Neu5Ac(a2-3)Gal(b1-3)[Neu5Ac(a2-3)Gal(b1-4)]GlcNAc
# Procedure, shortened: as §1
# [56] = molecular target: Neu5Ac(a2-6)Gal(b1-4)GlcNAc(b1-2)Man(a1-3)[GlcNAc(b1-2)Man(a1-6)]Man(b1-4)GlcNAc(b1-4)GlcNAc
# Procedure, shortened: as §1
# [57] = molecular target: Neu5Ac(a2-6)Gal(b1-4)GlcNAc(b1-2)Man(a1-3)[Neu5Ac(a2-6)Gal(b1-4)GlcNAc(b1-2)Man(a1-6)]Man(b1-4)GlcNAc(b1-4)[Fuc(a1-6)]GlcNAc
# Procedure, shortened: as §1
# [58] = molecular target: Neu5Gc(a2-8)Neu5Gc(a2-3)Gal(b1-4)GlcNAc
# Procedure, shortened: as §1
# [59] = molecular target: Neu5Gc(a2-8)Neu5Gc(a2-3)Gal(b1-4)GlcNAc(b1-3)Gal(b1-4)GlcNAc
# Procedure, shortened: as §1
# [60] = molecular target: Neu5Gc(a2-8)Neu5Gc(a2-6)Gal(b1-4)GlcNAc
# Procedure, shortened: as §1
# [61] = molecular target: Neu5Gc(b2-6)Gal(b1-4)GlcNAc
# Procedure, shortened: as §1
binder,measurement,setting,value
AMA (Arum maculatun) (protein) MAKLLLLLLLPAIVGLAVPRSAAAVGSNYMLSGETLNTDGRLTNGELTLIMQVDCNLVLYHGGWQSNTANNGRDCKLTLTDFGELVIKSGTGSTVWSSGSKQSMKGNYAAVVHPEGRLVIYGPSVFKINPSGAGLNGLPLRNIPLTNNMLFSGQVLYGDGTLSARNHKLVMQGDCNMVLYGGKYGWQSNTHGNGKYCFAMLTHKGELVIRDDDFKSVWSSKSSSKQGDYVFILQDDSLAIIYGPAVFSTGSKKMISMVTN,glycan array binding signal (z-score),[1],-0.21
same,glycan array binding signal (z-score),[2],-0.176
same,glycan array binding signal (z-score),[3],-0.22
same,glycan array binding signal (z-score),[4],-0.207
same,glycan array binding signal (z-score),[5],-0.208
same,glycan array binding signal (z-score),[6],-0.211
same,glycan array binding signal (z-score),[7],-0.216
same,glycan array binding signal (z-score),[8],-0.221
same,glycan array binding signal (z-score),[9],-0.21
same,glycan array binding signal (z-score),[10],-0.216
same,glycan array binding signal (z-score),[11],5.86
same,glycan array binding signal (z-score),[12],-0.214
same,glycan array binding signal (z-score),[13],-0.208
same,glycan array binding signal (z-score),[14],3.15
same,glycan array binding signal (z-score),[15],-0.205
same,glycan array binding signal (z-score),[16],-0.207
same,glycan array binding signal (z-score),[17],-0.198
same,glycan array binding signal (z-score),[18],-0.215
same,glycan array binding signal (z-score),[19],-0.215
same,glycan array binding signal (z-score),[20],3.36
same,glycan array binding signal (z-score),[21],0.479
same,glycan array binding signal (z-score),[22],-0.219
same,glycan array binding signal (z-score),[23],-0.149
same,glycan array binding signal (z-score),[24],-0.209
same,glycan array binding signal (z-score),[25],-0.213
same,glycan array binding signal (z-score),[26],-0.227
same,glycan array binding signal (z-score),[27],-0.212
same,glycan array binding signal (z-score),[28],-0.208
same,glycan array binding signal (z-score),[29],-0.209
same,glycan array binding signal (z-score),[30],-0.211
same,glycan array binding signal (z-score),[31],-0.213
same,glycan array binding signal (z-score),[32],-0.209
same,glycan array binding signal (z-score),[33],-0.203
same,glycan array binding signal (z-score),[34],-0.22
same,glycan array binding signal (z-score),[35],-0.217
same,glycan array binding signal (z-score),[36],-0.216
same,glycan array binding signal (z-score),[37],-0.205
same,glycan array binding signal (z-score),[38],-0.201
same,glycan array binding signal (z-score),[39],6.01
same,glycan array binding signal (z-score),[40],7.69
same,glycan array binding signal (z-score),[41],-0.211
same,glycan array binding signal (z-score),[42],2.21
same,glycan array binding signal (z-score),[43],-0.202
same,glycan array binding signal (z-score),[44],-0.207
same,glycan array binding signal (z-score),[45],3.87
same,glycan array binding signal (z-score),[46],3.3
same,glycan array binding signal (z-score),[47],-0.213
same,glycan array binding signal (z-score),[48],4.91
same,glycan array binding signal (z-score),[49],8.56
same,glycan array binding signal (z-score),[50],4.09
same,glycan array binding signal (z-score),[51],3.64
same,glycan array binding signal (z-score),[52],-0.204
same,glycan array binding signal (z-score),[53],-0.218
same,glycan array binding signal (z-score),[54],-0.226
same,glycan array binding signal (z-score),[55],0.441
same,glycan array binding signal (z-score),[56],0.845
same,glycan array binding signal (z-score),[57],0.863
same,glycan array binding signal (z-score),[58],-0.22
same,glycan array binding signal (z-score),[59],-0.215
same,glycan array binding signal (z-score),[60],-0.211
same,glycan array binding signal (z-score),[61],-0.21
